# Experimental data reported in PubChem BioAssay AID589 (National Center for Advancing Translational Sciences (NCATS), 2007).
# The whole screen tested about 59,000 compounds, of which about 6,200 (11%) were called active. Not shown: some 9% with an inconclusive outcome. No stated cut-off is given here; in the data, active means max dye-equivalent concentration above about 10 nM; inconclusive means mostly about 1.1 nM to 9.6 nM; inactive means weaker than that. The sample as a whole holds a higher share of actives than the screen did. More than one record can exist for a structure, and the calls need not agree.
# Assay: qHTS Assay for Spectroscopic Profiling in 4-MU Spectral Region
# Settings: compound autofluorescence, 340/450 nm, 4-MU equivalents; hits give high values
# Summary of the method: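 Intrinsic fluorescence at 340/450 nm (ex/em) was read after 15 min at room temperature in pH 8.0, 100 mM Tris. Each compound concentration expressed as 4-MU-equivalent concentration from a six-point 4-MU standard series on each plate.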
Compound,max dye-equivalent concentration,outcome
CC(=O)OC(C)C[N+](C)(C)C (stereo not given),500 nM (active),
COc1ccccc1Nc1ncc(C(C)=O)c(C)n1,inactive,
O=C(N1CCOCC1)N(Cc1ccccc1)c1ccccn1,inactive,
CCCCCC(=O)Nc1ccc2oc(-c3ccncc3)nc2c1,23 nM (active),
CCOC(=O)c1c(-n2cnnn2)sc(C)c1C,inactive,
CCOC(=O)N1CCN(CC(=O)n2c(C)c(C)c3ccccc32)CC1,inactive,
CC(=O)OCc1cc(=O)n(C)c(=O)n1C,inactive,
COc1ccc2c(c1OC)C(=O)OC2c1c(O)nc(SC)n(-c2ccccc2)c1=O (stereo not given),inactive,
COc1cc(-c2nnc(Cn3cc(C(F)(F)F)ccc3=O)o2)cc(OC)c1OC,inactive,
Cc1cc(NC(=O)CCC(=O)N(c2ccccc2)C(C(=O)NC2CCCC2)c2ccncc2)no1 (stereo not given),inactive,
N#CNC1=NCN(CCc2ccccc2)CN1,inactive,
COc1ccc(CN2CC(C(=O)NCCN3CCN(c4ccccc4F)CC3)CC2=O)cc1 (stereo not given),inactive,
Cc1cc(C)c2c(c1)cc(C)c1nnc(SCC(=O)Nc3cc(C)on3)n12,inactive,
C/C(N)=C(\C#N)C(=O)NCCc1ccccn1,46 nM (active),
O=c1oc2cc(O)ccc2cc1-c1ccc(F)cc1,95 nM (active),
Cc1cccc(N(CC(O)CN(C)C)S(=O)(=O)c2ccccc2)c1 (stereo not given),inactive,
Cc1cc(Cl)c(S(=O)(=O)NCC2CCCO2)cc1OCC(N)=O (stereo not given),inactive,
Cc1ccc(C(=O)NCC2CCCO2)o1 (stereo not given),inactive,
COCCn1nnnc1C(c1ccccc1Cl)N1CCN(c2ccccc2OC)CC1 (stereo not given),inactive,
CNc1ncnc2ccc(-c3cccc(NS(C)(=O)=O)c3)cc12,inactive,
Cc1nc2c(c(=O)n1Cc1ccco1)c1nc3ccccc3nc1n2Cc1ccccc1,93 nM (active),
Cc1ccc(-c2nnn(CC(=O)N(CCO)C(C(=O)NC(C)(C)C)c3ccncc3)n2)cc1 (stereo not given),inactive,
CCCOc1ccccc1C(=O)NCCCC(=O)O,inactive,
Cc1cccc(CNc2ccnc(-c3cccnc3)n2)c1,inactive,
CCc1nc(Nc2ccc3nccnc3c2)c2oc3ccccc3c2n1,55 nM (active),
COC(=O)c1cnn2c(C(F)(F)F)cc(-c3ccco3)nc12,970 nM (active),
CC1CCCCC1NC(=O)CSc1nnc(N)s1 (stereo not given),inactive,

Compound,max dye-equivalent concentration,outcome
Cc1cc(C)nc(NC(=O)C(C)N2C(=O)c3ccccc3C2=O)n1 (stereo not given),inactive,
COc1ccc(-c2cc3ccc(OCc4nn[nH]n4)cc3oc2=O)cc1,8100 nM (active),
O=C(NCc1ccccn1)c1cnc2sccn2c1=O,inactive,
COC(=O)c1sc(NC(=O)c2ccc(OC)cc2OC)nc1C,inactive,
CN(C)C(=O)c1ccc(-c2cncnc2Nc2ccccc2)cc1,inactive,
O=C(Cn1c(=O)n(Cc2ccco2)c(=O)c2ccccc21)NCC1CCCO1 (stereo not given),inactive,
Cc1noc(C)c1-c1cc(NCc2cccnc2)ncn1,inactive,
O=C(CN(CC1CCCO1)C(=O)CNS(=O)(=O)c1ccccc1)NCc1ccccc1 (stereo not given),inactive,
CCOP1(=O)C=C(C(C)(C)C)OC1c1ccc(F)cc1 (stereo not given),inactive,
NC(=O)CSc1c[nH]c2ccccc12,inactive,
CNCC[C@H](Oc1ccc(C(F)(F)F)cc1)c1ccccc1,13 nM (active),inactive
CCCSc1nc2c(c(=O)[nH]c(=O)n2C)n1CCc1ccccc1,inactive,
c1cnn(-c2cc(N3CCOCC3)ncn2)c1,inactive,
COc1ccccc1N1CCN(C(=O)CSc2nnc(-c3ccoc3C)o2)CC1,inactive,
CC1CCc2sc3nc(N4CCN(CCO)CC4)n4ncnc4c3c2C1 (stereo not given),inactive,
CC1(C)Cc2ccccc2-c2nc(CN3CCOCC3)[nH]c(=O)c21,inactive,
Cc1cc(C)c2nc(N3CCCC3)c(C#N)cc2c1,130 nM (active),
COc1cccc(Cn2c(=O)c(-c3cc(F)cc(F)c3)nc3cnc(OC)nc32)c1,inactive,
CC(C)C(=O)N1c2ccccc2NC2=C(C(=O)CCC2)C1c1ccc(N(C)C)cc1 (stereo not given),inactive,
CCOc1ccc(NCCC(=O)c2ccc3c(c2)OCO3)cc1,inactive,
Cc1ccc(S(=O)(=O)Cn2nnnc2CN2CCN(Cc3ccc4c(c3)OCO4)CC2)cc1,inactive,
O=S(=O)(Nc1ccccc1N1CCOCC1)c1ccc(Cl)s1,inactive,
CCOC(=O)c1[nH]c2ccc(C)cc2c1N=C(C)N(C)C,31 nM (active),
CCN(CC)S(=O)(=O)c1cccc(C(=O)Nc2cc(C)nn2-c2nc(C)cc(C)n2)c1,inactive,
CC(C)CC(=O)N=C1SC2CS(=O)(=O)CC2N1CCc1ccccc1 (stereo not given),inactive,
O=C(NCCc1ccco1)c1nn(Cc2ccccc2)c(=O)c2ccccc12,inactive,
O=C(c1ccco1)N1CCN(C(=O)c2ccc(COc3ccc(F)cc3)o2)CC1,inactive,
